Results on 35 molecules are retold here after PubChem BioAssay.

Calls of active or inactive are those of the source.

The target of the assay is Luciferin 4-monooxygenase (Photinus pyralis) (UniProt P08659). The assay is described as follows: inhibition of purified Photinus pyralis luciferase – biochemical, luminescence, purified enzyme, 2006 set, primary screen (AID 1141).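 Note: cell-free assay with purified firefly luciferase at 100 ng per well in PBS; test concentration not given here.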 The following applies: purified firefly luciferase, SteadyGlo luminescence, 30 min; higher = more signal, called active from +8 up or from −8 down.
Sequence of Luciferin 4-monooxygenase (Photinus pyralis) (P08659 whole entry, looked up): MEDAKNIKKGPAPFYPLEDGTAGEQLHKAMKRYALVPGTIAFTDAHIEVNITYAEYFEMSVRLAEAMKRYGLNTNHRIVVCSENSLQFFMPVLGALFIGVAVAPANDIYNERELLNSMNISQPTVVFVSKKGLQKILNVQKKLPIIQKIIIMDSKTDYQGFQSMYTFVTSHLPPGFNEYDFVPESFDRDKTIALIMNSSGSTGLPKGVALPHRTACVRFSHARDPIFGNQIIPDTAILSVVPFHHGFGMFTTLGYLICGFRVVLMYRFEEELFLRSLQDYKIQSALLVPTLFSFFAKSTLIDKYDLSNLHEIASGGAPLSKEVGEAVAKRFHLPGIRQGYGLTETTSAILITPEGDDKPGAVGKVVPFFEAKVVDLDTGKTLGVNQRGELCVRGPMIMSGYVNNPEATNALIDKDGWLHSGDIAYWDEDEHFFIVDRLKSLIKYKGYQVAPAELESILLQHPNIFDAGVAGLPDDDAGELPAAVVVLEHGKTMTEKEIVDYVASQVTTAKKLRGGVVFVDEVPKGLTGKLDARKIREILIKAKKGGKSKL
Regarding `O=C(O)C1=CC[C@H]2C(=O)N(c3ccccc3)C(=O)[C@@H]12`, the z-score was 1.57 (inactive).
The result for `CCc1cccc(NC(=O)O[C@H]2[C@H](OC(=O)Nc3ccccc3-c3ccccc3)[C@H](OC(=O)Nc3ccccc3-c3ccccc3)[C@@H](OC)O[C@@H]2CO)c1` reads 1.09 (inactive).
`C=C(COC)/C(=C/C[C@@H](OC(C)=O)c1cccc(OCCO)c1)c1cnc2ccccc2c1`: the z-score is -1.11 (inactive).
On to `Cc1ccc(S[C@]2(C(=O)NCc3ccccc3)CC(=O)N(Cc3ccccc3C(F)(F)F)[C@@H]2c2ccc(CO)cc2I)cc1`, for which the z-score is -0.913 (inactive).
Turning to `COCCOC(=O)N1C(=O)[C@@]2(c3cc(C#CC4(O)CCCCCC4)ccc31)[C@H](C(N)=O)[C@H]1C(=O)O[C@H](c3ccccc3)[C@H](c3ccccc3)N1[C@@H]2c1ccc(OCCO)cc1`, the z-score was -1.03 (inactive).
Regarding `COc1c(C)cc(-c2cc3c(c(CCc4ccccc4)n2)[Si](C(C)C)(C(C)C)O[C@H]3c2ccccc2)cc1C`, the z-score is -0.183 (inactive).
On to `COC(=O)[C@@]1(Cc2ccc(F)cc2)[C@H]2c3cc(C(=O)N(C)C)n(Cc4cccc5ccccc45)c3C[C@H]2CN1C(=O)c1ccccc1`, for which the z-score was 4.74 (inactive).
As to `CC(C)C[C@@H]1NC(=O)[C@@H]2C[C@H](C(=O)NCCCCCNC(=O)CS)[C@H](c3ccc(O)cc3)N2C1=O`, the z-score was 0.448 (inactive).
As for `C=C[C@@H](CO)NS(=O)(=O)c1ccc(Br)cc1`, the z-score is -1.23 (inactive).
Regarding `COC(=O)[C@@]1(Cc2ccc(F)cc2)[C@H]2c3cc(C(=O)N(C)C)n(CCF)c3C[C@H]2CN1C(=O)c1ccccc1`, the z-score was -1.09 (inactive).
The result for `COC(=O)[C@@]1(Cc2ccccc2)[C@H]2c3cc(C(=O)N(C)C)n(Cc4nc5ccccc5[nH]4)c3C[C@H]2CN1C(=O)c1ccccc1` reads -1.77 (inactive); that for `C=C(C(=O)CC[C@@H](OC(=O)c1ccccc1-c1ccccc1C(=O)O)c1ccc(OCCO)cc1)C(C)C`, -2.66 (inactive); that for `COCCOC(=O)N1C(=O)[C@@]2(c3cc(C#CCCO)ccc31)[C@H](C(=O)N1CCN(c3ncccn3)CC1)[C@H]1C(=O)O[C@H](c3ccccc3)[C@H](c3ccccc3)N1[C@@H]2c1ccc(OCCO)cc1`, -0.21 (inactive).
`O=C1OC[C@@H](c2ccccc2)n2cc(/C=C/c3ccccc3)cc21`: the z-score was 0.287 (inactive).
Turning to `CCOC(=O)C[C@H]1[C@H](OC(=O)c2cc3ccccc3oc2=O)[C@@H](NC(=O)Cc2ccc(OC)cc2)c2cc(OCCCO)ccc2N1C(=O)Cc1ccc(OC)cc1`, the z-score was 0.827 (inactive).
In the case of `C=CCN1C(=O)[C@@]2(O[C@@H](CCO)[C@H]([Si](C)(C)c3ccc(OC)cc3)[C@H]2C)c2cc(N3CCCCC3=O)ccc21`, the z-score was -0.0999 (inactive).
The result for `COc1ccc(CCNC(=O)[C@@]2(C)c3ccccc3C(=O)N(Cc3ccc(OC(F)(F)F)cc3)[C@H]2c2ccc(CO)cc2)cc1` reads -0.629 (inactive).
As for `COC(=O)[C@@]1(Cc2ccccc2)[C@H]2c3cc(C(=O)N(C)C)n(CCF)c3C[C@H]2CN1C(=O)c1ccccc1`, the z-score is 1.02 (inactive).
Regarding `COc1ccc(NN2C(C(O)c3ccc(F)cc3)C=CC3C(=O)N(C4CCCCC4)C(=O)C32)cc1` (stereo not given), the z-score was 0.613 (inactive).
In the case of `COC(=O)[C@@]1(Cc2ccc(F)cc2)[C@H]2c3cc(C(=O)N(C)C)n(Cc4ccsc4Br)c3C[C@H]2CN1C(=O)c1ccccc1`, the z-score was 1.18 (inactive).
Regarding `COc1ccc(NN2C(C(O)c3ccccc3)C=CC3C(=O)N(C4CCCCC4)C(=O)C32)cc1` (stereo not given), the z-score is -0.684 (inactive).
Turning to `C=CC[C@H](OC(=O)Nc1ccc(SC)cc1)c1ccc(O)c(F)c1`, the z-score is -1.83 (inactive).
The result for `CO[C@H]1O[C@H](CO)[C@@H](OC(=O)CCc2ccccc2)[C@@H]2OC(=O)[C@@H](Cc3ccc4ccccc4c3)C/C=C/C[C@H](Cc3ccc4ccccc4c3)C(=O)O[C@@H]12` reads -0.958 (inactive); that for `COC(=O)[C@H](Cc1ccccc1)N1CC(C)(OC)O[C@@H](Cc2ccccc2)[C@H]1/C=C/C1CC1` (stereo not given in full), -0.138 (inactive).
The result for `C[C@H]1C2[C@H](Cc3ccccc3)NC(=O)[C@]23C(=O)N[C@@H](Cc2ccccc2)C(=O)N2CCC[C@H]2C(=O)NC/C=C/CC/C=C/C3[C@@H]2O[C@]12C` (stereo not given in full) reads 0.527 (inactive); that for `C=C(C(=O)CC[C@@H](OC(=O)c1ccccc1-c1ccccc1C(=O)O)c1cccc(OCCO)c1)C(C)C`, -1.62 (inactive).
Regarding `C=C(CCCC)C(=O)CC[C@H](OC(=O)c1ccccc1-c1ccccc1C(=O)O)c1cccc(OCCO)c1`, the z-score was -0.755 (inactive).
For `C=C(CCCC)/C(=C/C[C@@H](OC(C)=O)c1cccc(OCCO)c1)c1cc(C(=O)OC)ccc1OC` the value was -0.132 (inactive); for `CCCCCN1CC=CC23O[C@@H]4/C=C\CCCOC(=O)C4[C@H]2C(=O)N(CCO)[C@@H]3C1=O` (stereo not given in full), -2.06 (inactive); for `O=C1NC(=O)C2C1C=CC(C(O)C1CCCCC1)N2Nc1ccccn1` (stereo not given), -0.224 (inactive).
For `COC(=O)C1(CC(C)C)C=C2C(=C(C)C(=O)C2C)CN1` (stereo not given), the z-score was 1.98 (inactive).
In the case of `Cc1ccc(N2C(=O)c3ccccc3[C@@H](C(=O)NCCN3CCOCC3)[C@@H]2c2ccc(CO)cc2)nc1`, the z-score is 1.09 (inactive).
For `COCCOC(=O)N1C(=O)[C@@]2(c3cc(C#CCNC(N)=O)ccc31)[C@H](c1ccc(O)cc1)N1[C@H](c3ccccc3)[C@H](c3ccccc3)OC(=O)[C@H]1[C@@H]2C(=O)N1CCc2cc(OC)c(OC)cc2C1` the value was -1.45 (inactive); for `O=C(NC1CC1)[C@@H]1c2ccccc2C(=O)N(C2CCCCC2)[C@H]1c1ccc(CO)cc1`, 0.0436 (inactive); for `COc1ccc([Si](C)(C)[C@@H]2[C@@H](CC(=O)N(CCO)Cc3ccccc3)O[C@]3(C(=O)N(Cc4cccc(I)c4)c4ccccc43)[C@H]2C)cc1`, -0.216 (inactive).
